From PubChem BioAssay (NCI)
This is part of a sample that, as a whole, favours compounds with a hit. Of some 83,000 tested, about 20% had one in any assay.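 96-well plates, one dose, 48 hours. Percent growth reported; active if below 10.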 Active and inactive are the calls of the source.

Experiments:
Test in all cases: NCI-60 one-dose screen, 48 h (100 = growth as untreated, 0 = no growth, -100 = all killed)
SR leukemia = conditions: 10 µM unless noted
OVCAR-8 ovarian = conditions: 10 µM unless noted
OVCAR-5 ovarian = conditions: 10 µM unless noted
OVCAR-4 ovarian = conditions: 10 µM unless noted
SK-OV-3 ovarian = conditions: 10 µM unless noted
IGROV1 ovarian = conditions: 10 µM unless noted
OVCAR-3 ovarian = conditions: 10 µM unless noted
HS 578T breast = conditions: 10 µM
NCI/ADR-RES ovarian = conditions: 10 µM unless noted
T-47D breast = conditions: 10 µM unless noted
MDA-MB-435 melanoma = conditions: 10 µM unless noted
SW-620 colon = conditions: 10 µM unless noted
MCF7 breast = conditions: 10 µM unless noted
HCT-116 colon = conditions: 10 µM unless noted
HCC-2998 colon = conditions: 10 µM
KM12 colon = conditions: 10 µM unless noted
BT-549 breast = conditions: 10 µM unless noted
RPMI-8226 leukemia = conditions: 10 µM unless noted

Measured: growth

O=S1(=O)OC(c2ccc(O)c(Cl)c2)(c2ccc(O)c(Cl)c2)c2ccccc21
inactive: SR leukemia 112% | OVCAR-8 ovarian 87.5% | OVCAR-5 ovarian 96.5% | OVCAR-4 ovarian 99.8% | SK-OV-3 ovarian 101% | IGROV1 ovarian 91.2% | OVCAR-3 ovarian 116% | HS 578T breast 97% | NCI/ADR-RES ovarian 105% | T-47D breast 97.2% | MDA-MB-435 melanoma 113% | SW-620 colon 100% | MCF7 breast 104% | HCT-116 colon 99.8% | HCC-2998 colon 103% | KM12 colon 103%

O=C(/C=C/c1ccc2c(c1)OCO2)c1c(O)c2ccccc2oc1=O
inactive: SR leukemia 79% | OVCAR-8 ovarian 93.9% | OVCAR-5 ovarian 102% | OVCAR-4 ovarian 106% | IGROV1 ovarian 112% | OVCAR-3 ovarian 104% | NCI/ADR-RES ovarian 102% | T-47D breast 89% | BT-549 breast 95.8% | MDA-MB-435 melanoma 104% | SW-620 colon 128% | MCF7 breast 88.9% | HCT-116 colon 86.9% | HCC-2998 colon 112% | KM12 colon 93.6%

O=C(Cc1ccc(/C=C/C(=O)c2ncc[nH]2)cc1)Nc1ccc(S(F)(F)(F)(F)F)cc1
active: SR leukemia 4.88% | HCT-116 colon -73.6% | KM12 colon 8.06%
inactive: OVCAR-8 ovarian 88.2% | OVCAR-5 ovarian 86.8% | OVCAR-4 ovarian 93.2% | SK-OV-3 ovarian 101% | IGROV1 ovarian 52.8% | OVCAR-3 ovarian 80.3% | NCI/ADR-RES ovarian 97.2% | T-47D breast 57.6% | BT-549 breast 64.3% | MDA-MB-435 melanoma 56.1% | SW-620 colon 10.4% | MCF7 breast 12.4% | HCC-2998 colon 78.9%

CC(=O)OCCC/C(=C\c1ccc2ccccc2c1)[N+](=O)[O-]
active: SR leukemia -33.8% | OVCAR-5 ovarian -93.2% | IGROV1 ovarian -82.3% | OVCAR-3 ovarian -96.6% | HS 578T breast -40% | NCI/ADR-RES ovarian -7.25% | T-47D breast -50.9% | BT-549 breast -25.6% | MDA-MB-435 melanoma -41.6% | SW-620 colon -71.6% | MCF7 breast -85.2% | HCT-116 colon -100% | HCC-2998 colon -92.7% | KM12 colon -86.7%
inactive: OVCAR-4 ovarian 11.1% | SK-OV-3 ovarian 57.9%

CC(C)[C@@H]1CC[C@]2(CO2)[C@@H]2C(=O)OCC(C(=O)O)=C[C@H]21
inactive: OVCAR-5 ovarian 22% | OVCAR-4 ovarian 12.7% | SK-OV-3 ovarian 15.7% | T-47D breast 12.3% | MCF7 breast 45.3%
active: SR leukemia -4.75% | OVCAR-8 ovarian 4.64% | IGROV1 ovarian 5.4% | OVCAR-3 ovarian 5.83% | HS 578T breast -5.29% | BT-549 breast -5.36% | MDA-MB-435 melanoma -6.19% | SW-620 colon 5.52% | HCT-116 colon 3.63% | HCC-2998 colon 4.07% | KM12 colon 2.53%

CCN1CCN(Cc2ccc(Cc3ncc(F)c(-c4cc(F)c5nc(C)n(C(C)C)c5c4)n3)nc2)CC1
active: SR leukemia -12.4% | HCT-116 colon 5.58%
inactive: OVCAR-8 ovarian 68.3% | OVCAR-5 ovarian 46.5% | OVCAR-4 ovarian 69.5% | SK-OV-3 ovarian 22.4% | IGROV1 ovarian 37.3% | OVCAR-3 ovarian 63.2% | NCI/ADR-RES ovarian 72.3% | T-47D breast 65.2% | BT-549 breast 61% | MDA-MB-435 melanoma 45.9% | MCF7 breast 25.1% | HCC-2998 colon 54.7% | KM12 colon 28%

N#Cc1ccc(-n2nnc3ccccc32)cc1C#N
inactive: RPMI-8226 leukemia 101% | OVCAR-8 ovarian 99% | OVCAR-5 ovarian 110% | OVCAR-4 ovarian 110% | SK-OV-3 ovarian 98.8% | IGROV1 ovarian 104% | OVCAR-3 ovarian 101% | HS 578T breast 105% | NCI/ADR-RES ovarian 101% | T-47D breast 86.3% | BT-549 breast 106% | MDA-MB-435 melanoma 85.3% | SW-620 colon 94.4% | MCF7 breast 82% | HCT-116 colon 102% | HCC-2998 colon 104% | KM12 colon 96.4%

CN(C)C[C@@H]1CCn2cc(c3ccccc32)C2=C(C(=O)NC2=O)c2cn(c3ccccc23)CCO1
active: SR leukemia -11.8% | OVCAR-5 ovarian -7.31% | OVCAR-4 ovarian -45.9% | SK-OV-3 ovarian 6.11% | IGROV1 ovarian -13.1% | OVCAR-3 ovarian 1.36% | NCI/ADR-RES ovarian 6.82% | BT-549 breast -3.62% | SW-620 colon -57.6% | MCF7 breast -58.8% | HCT-116 colon -69.4% | KM12 colon 3.55%
inactive: T-47D breast 21.2% | MDA-MB-435 melanoma 20.2% | HCC-2998 colon 22%

C[C@@H](N)c1ccc(C(=O)Nc2ccnc3[nH]ccc23)cc1
active: SR leukemia 9.45% | SK-OV-3 ovarian -45.2%
inactive: OVCAR-8 ovarian 36.2% | OVCAR-5 ovarian 42.9% | OVCAR-4 ovarian 69.9% | IGROV1 ovarian 27.9% | OVCAR-3 ovarian 57.9% | NCI/ADR-RES ovarian 84% | T-47D breast 61.9% | BT-549 breast 13.9% | MDA-MB-435 melanoma 80.4% | SW-620 colon 20.5% | MCF7 breast 42.7% | HCT-116 colon 14.4% | KM12 colon 30.3%

Nc1nc(Nc2ccccc2)c(C=Nc2ccccc2)c(=O)[nH]1
inactive: RPMI-8226 leukemia 94.8% | OVCAR-5 ovarian 90.7% | OVCAR-4 ovarian 94.8% | SK-OV-3 ovarian 86.3% | IGROV1 ovarian 48.5% | OVCAR-3 ovarian 110% | NCI/ADR-RES ovarian 91.9% | T-47D breast 81.4% | BT-549 breast 75.1% | MDA-MB-435 melanoma 94.7% | SW-620 colon 98.4% | MCF7 breast 92.5% | HCT-116 colon 85.1% | HCC-2998 colon 99.3% | KM12 colon 98.6%

O=C(Cc1ccc(/C=C/C(=O)c2ncc[nH]2)cc1)Nc1ccc(Br)cc1
active: SR leukemia 5.06% | OVCAR-8 ovarian 6.77% | IGROV1 ovarian 8.48% | OVCAR-3 ovarian 9.63% | SW-620 colon 2.37% | HCT-116 colon -40.2% | KM12 colon -43.3%
inactive: OVCAR-5 ovarian 18.7% | OVCAR-4 ovarian 46.4% | SK-OV-3 ovarian 70.2% | NCI/ADR-RES ovarian 13.4% | T-47D breast 17.5% | BT-549 breast 20.5% | MDA-MB-435 melanoma 43.5% | MCF7 breast 11.8% | HCC-2998 colon 78.6%

O=C(NOC[C@H](O)CO)c1ccc(F)c(F)c1Nc1ccc(I)cc1F
active: OVCAR-5 ovarian 9.99% | HCC-2998 colon -15.9%
inactive: SR leukemia 45.7% | OVCAR-8 ovarian 43.5% | OVCAR-4 ovarian 62% | SK-OV-3 ovarian 46.3% | IGROV1 ovarian 14.1% | OVCAR-3 ovarian 95.1% | NCI/ADR-RES ovarian 59.2% | T-47D breast 62.2% | BT-549 breast 80.4% | MDA-MB-435 melanoma 33% | SW-620 colon 18.5% | MCF7 breast 93.3% | HCT-116 colon 11.5% | KM12 colon 24.1%

COc1cc(Nc2ncc3c(n2)-c2ccc(Cl)cc2C(c2c(F)cccc2OC)=NC3)ccc1C(=O)O
inactive: OVCAR-8 ovarian 68.3% | OVCAR-5 ovarian 82.4% | OVCAR-4 ovarian 78.4% | SK-OV-3 ovarian 61.6% | IGROV1 ovarian 63.3% | OVCAR-3 ovarian 72.9% | NCI/ADR-RES ovarian 64.2% | T-47D breast 79.6% | BT-549 breast 62.8% | MDA-MB-435 melanoma 85.9% | MCF7 breast 42.5% | HCT-116 colon 45.3% | HCC-2998 colon 87.5% | KM12 colon 28.3%
active: SR leukemia 5.63%

CCCCCCCCCNCCCCCCCCC
active: SR leukemia -22.9%
inactive: OVCAR-8 ovarian 73.5% | OVCAR-5 ovarian 63.5% | OVCAR-4 ovarian 29.2% | SK-OV-3 ovarian 92.6% | IGROV1 ovarian 50.8% | OVCAR-3 ovarian 86% | T-47D breast 57.7% | MDA-MB-435 melanoma 47.6% | SW-620 colon 41.5% | MCF7 breast 13.4% | HCT-116 colon 20.2% | HCC-2998 colon 23.8%

CCN1CCN(Cc2ccc(NC(=O)Nc3nc(-c4cc(OC)c(OC)c(OC)c4)cs3)cc2C(F)(F)F)CC1
inactive: OVCAR-8 ovarian 14.1% | OVCAR-5 ovarian 71.3% | OVCAR-4 ovarian 14.1% | SK-OV-3 ovarian 36.1% | IGROV1 ovarian 49.5% | OVCAR-3 ovarian 22.8% | BT-549 breast 45.3%
active: SR leukemia -32.6% | NCI/ADR-RES ovarian -6.84% | T-47D breast -23.9% | MDA-MB-435 melanoma -51.4% | SW-620 colon 3.34% | MCF7 breast -15.2% | HCT-116 colon -58% | HCC-2998 colon -36.6% | KM12 colon -56.8%
